Screening data from PubChem.
DT40 TDP1 CPT – growth inhibition of DT40 Tdp1-/-;hTDP1 cells with camptothecin (screen for TDP1 inhibitors); chicken DT40 Tdp1-/-;hTDP1 cells + 20 nM CPT, ATP luminescence, 48 h; Potency, µM (top dose mostly 46.2 µM), most hits filed as inhibitors; 420,000 tested, 12% active; also: nearly all actives have a fitted effect of over 55% in size
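Cell growth measured by CellTiter-Glo luminescence after a minimum 48 h, 37 C compound exposure with 20 nM CPT in Tdp1-knockout DT40 cells stably expressing hTDP1, seeded 400/well; qHTS titration format.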
DT40 TDP1 no CPT – qHTS for Inhibitors of human tyrosyl-DNA phosphodiesterase 1 (TDP1): qHTS in cells in absence of CPT. DT40 Tdp1-/- hTDP1 cells, no CPT, ATP luminescence, 48 h. 420,000 tested, 15% active. Potency, µM (series often up to 46.2 µM), actives largely listed as inhibitors; also: nearly all actives have a fitted effect of over 55% in size
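No-CPT arm: Tdp1-/-;hTDP1 DT40 cells (400/well) plus compounds, incubated ≥48 hr at 37 °C. Readout CellTiter-Glo luminescence.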
ALOX12 inh – ALOX12 (human) lipoxygenase inhibition. P18054. purified 12hLO, xylenol orange hydroperoxide absorbance. Potency, µM (highest dose often 108 µM), hits mostly inhibitors. 580,000 tested, 1.1% active. AID 1671190
Target sequence (P18054 whole entry, looked up): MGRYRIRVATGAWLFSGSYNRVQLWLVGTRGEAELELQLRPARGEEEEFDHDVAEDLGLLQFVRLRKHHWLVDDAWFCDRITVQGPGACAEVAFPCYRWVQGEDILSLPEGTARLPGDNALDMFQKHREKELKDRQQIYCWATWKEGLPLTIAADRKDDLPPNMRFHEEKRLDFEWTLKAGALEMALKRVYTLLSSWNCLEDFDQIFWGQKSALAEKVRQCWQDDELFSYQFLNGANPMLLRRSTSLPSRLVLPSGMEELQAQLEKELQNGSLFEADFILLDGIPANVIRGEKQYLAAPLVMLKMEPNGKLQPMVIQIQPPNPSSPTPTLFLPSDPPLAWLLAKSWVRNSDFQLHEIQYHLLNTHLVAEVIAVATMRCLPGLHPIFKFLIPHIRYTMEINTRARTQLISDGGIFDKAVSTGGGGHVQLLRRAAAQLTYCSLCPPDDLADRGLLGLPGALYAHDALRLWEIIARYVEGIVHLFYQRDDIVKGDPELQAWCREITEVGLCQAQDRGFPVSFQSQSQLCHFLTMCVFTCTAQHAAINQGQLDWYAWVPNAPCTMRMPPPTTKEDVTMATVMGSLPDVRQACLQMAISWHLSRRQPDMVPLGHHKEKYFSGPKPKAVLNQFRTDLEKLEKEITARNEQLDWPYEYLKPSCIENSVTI
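Hydroperoxide product was detected by ferrous iron/xylenol orange as the 573 to 405 nm absorbance ratio. Arachidonic acid at 40 uM (final) was turned over for 30 min at room temperature by 150 nM human 12hLO, pH 7.0 Hepes buffer, after 15 min compound preincubation.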
HT1080 IDH1KD tx – kills HT-1080 cells with IDH1 knockdown | HT-1080 IDH1 knockdown viability, ATP luminescence, 48 h | Potency, µM (doses to about 46.1 µM), usual class: cytotoxic | 360,000 tested, 2% active
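After a 2 h attachment period, IDH1KD HT-1080 cells took pin-transferred compound for 48 h at 37 °C; ATP-based luminescence after 10 min room-temperature reagent incubation reported viability.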
HT1080NT lethal – kills 2HG-producing HT-1080-NT fibrosarcoma cells; 360,000 tested, 1.6% active; HT-1080-NT fibrosarcoma viability, CellTiter-Glo ATP luminescence, 48 h; Potency, µM (series often up to 46.1 µM), most hits filed as cytotoxic;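 also: NT is the 2HG producing partner of a matched IDH1 knockdown line; nearly all actives have a fitted effect of over 55% in size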
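Fibrosarcoma NT cells, 750 per well in 5% FBS RPMI, were exposed to compound for 48 hours. Viability: CellTiter-Glo luminescence.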
IL-1B inflam inh – blocks inflammasome-driven IL-1 beta release. THP-1 LPS/ATP IL-1B secretion, AlphaLISA, 16 h; stronger effect = lower value. activity change, % at 57.5 µM. 360,000 tested, 4.7% active. AID 743279; in the data active = activity change below about -50%; inconclusive = mostly about -30% to -49%
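Secreted IL-1B measured by AlphaLISA bead assay after 16 h compound exposure of THP-1 cells; compounds (final up to 57.5 uM) added 1 h before LPS (250 ng/mL) and ATP (1.25 mM) stimulation; lower signal means less secretion.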
Numbers stand for hits; - = inactive; ? = inconclusive; . = no result shown; [ ] = remark or other dose. This excerpt belongs to a sample that is enriched for hits. Unless noted, calls follow the shape of the dose curve; as a rule, active = well fitted curve in the direction sought with a large enough effect; inconclusive = small, poorly fitted or top-dose-only effect, or another doubt; inactive = no such curve, though single readings can be large; an effect the other way counts as inactive or inconclusive.

SMILES | DT40 TDP1 CPT | DT40 TDP1 no CPT | ALOX12 inh | HT1080 IDH1KD tx | HT1080NT lethal | IL-1B inflam inh
Cc1ccc(C(=O)O)cc1NC(=S)NC(=O)c1ccc(COc2ccccc2)cc1 | ? | ? | 2.82µM | - | - | -
COc1cccc(OC)c1C(=O)NCCc1ccccc1 | - | - | - | - | - | -
O=S1(=O)CC(N2CCN(Cc3ccccc3F)CC2)CN1Cc1cn(Cc2cccc(Cl)c2)nn1 (stereo not drawn) | ? | 20.6µM | - | - | - | -
CCCCC(O)(c1ccc(CC)cc1)C(CN1CCOCC1)c1ccccc1 (stereo not drawn) | ? | ? | ? | ? | ? | -53.7
O=C1CSC2(C(=O)N(Cc3cccc(F)c3)c3ccccc32)N1c1cccc(C(F)(F)F)c1 (stereo not drawn) | . | . | - | . | . | .
CC(C)N1CCN(Cc2ccccc2C#Cc2ccccc2)CC1CCO (stereo not drawn) | . | . | - | . | . | .
COc1ccc(CC(=O)Nc2nnc(C(C)(C)C)s2)cc1OC | ? | 16.4µM | - | - | - | -
CN(C)/C=C1/Oc2c(ccc3ccccc23)C1=O | - | ? | - | - | - | -
CC(C)(C)NC(=S)Nc1ccc(Br)cc1 | ? | ? | - | - | - | -
CCOC(=O)COc1ccc2c(=O)c(-c3ccc(OC)c(OC)c3)coc2c1 | . | . | - | . | . | .
CCCN(Cc1ccccc1)C(=O)NCCC(=O)OCC | . | . | - | . | . | .
CCC(C)c1ccccc1OCCCN(C)Cc1ccccc1 (stereo not drawn) | ? | ? | ? | ? | - | -
CC(C)(C)c1ccc(C(=O)Nc2ccc(C(O)[C@H]3COCC(=O)N3Cc3ccccc3)cc2)cc1 (stereo partly drawn) | . | . | - | . | . | .
O=C(NCCCl)Nc1ccc(Cl)c([N+](=O)[O-])c1 | ? | ? | - | - | - | -
C/C(=N\Nc1ncc(Br)cn1)c1cccc([N+](=O)[O-])c1 | - | - | - | - | - | -73.1
O=C(NCc1ccccc1)C(c1ccc(C(F)(F)F)cc1)n1c(=O)c(-c2cc3ccccc3[nH]2)nc2ccccc21 (stereo not drawn) | ? | 15µM | ? | ? | ? | -
O=C(O)C(Cc1ccc(F)cc1)c1ccccc1 (stereo not drawn) | - | - | - | - | - | -
O=C(CCNS(=O)(=O)c1ccccc1)N1CCC(Cc2ccccc2)CC1 | ? | ? | - | - | - | -50
Cc1ccccc1OCC(=O)Nc1ccc2nc(SCC(=O)N(C)c3ccccc3)sc2c1 | 18µM | 10µM | - | . | . | .
CC(C)Oc1ccc(C(=O)Nc2nc3ccccc3[nH]2)cc1 | 18µM | 9.2µM | - | ? | ? | -
CC(=NNC(=S)N1CC2CCC(CC2)C1)c1ccncn1 | 0.037µM | 0.029µM | ? | ? | 16µM | -
COc1ccc([C@@H](C)NC(=O)c2ccc3oc(C(C)C)nc3c2)cc1 | ? | 16µM | - | - | - | -
Cc1nc(-n2ccc3nc4ccn(C5CCCCCC5)c(=O)c4cc3c2=O)n[nH]1 | . | . | - | . | . | .
Cc1ccccc1-n1ncc2c1CC(C)(C)CC2NC(=O)c1snnc1C (stereo not drawn) | ? | 25.9µM | - | - | - | -
CC(C)(C)NC(=O)C(c1ccncc1)N(C(=O)Cn1nnc(-c2ccc(F)cc2)n1)c1ccc(F)cc1 (stereo not drawn) | - | - | - | - | - | -
SMILES | DT40 TDP1 CPT | DT40 TDP1 no CPT | ALOX12 inh | HT1080 IDH1KD tx | HT1080NT lethal | IL-1B inflam inh
CC(=O)Nc1ccc(CN(C)c2c(C)nc3ccc(C(=O)N(C)Cc4ccccc4)cn23)cc1 | ? | 16µM | - | - | - | -
O=C(NCC(c1ccc(F)cc1)N1CCOCC1)c1nn(-c2ccccc2)c(=O)c2ccccc12 (stereo not drawn) | ? | 21µM | - | - | -[9.24 µM] | -
CN(C)S(=O)(=O)N1CC=C(c2c[nH]c3ccccc23)CC1 | . | . | 18µM | . | . | .
CCOC(=O)c1ccc(NC(=O)C(=O)NCc2ccncc2)cc1 | - | - | - | - | - | -
O=C1/C(=C/c2ccc(O)c(O)c2)SC(=S)N1Nc1ccccc1 | ? | ? | . | ? | ? | -62.4
Cc1ccc(-c2nc3cc(NS(=O)(=O)c4ccc(C)cc4)ccc3o2)cc1 | 14µM | ? | ? | ? | ? | -
Cc1ccc(C)c(/C=C/C(=O)c2cccc(O)c2)c1 | . | . | - | . | . | .
COC(=O)c1c(C)oc2ccc(N(C(C)=O)S(=O)(=O)c3ccccc3)cc12 | 15µM | - | - | ? | - | -
CC(C)CNC[C@H]1O[C@H](Cc2cc(CN(C)Cc3ccccc3)on2)CC[C@@H]1O | . | . | - | . | . | .
CCCCOc1c(CNC(C)c2ncccc2C)cccc1OC (stereo not drawn) | . | . | - | . | . | .
Cc1ccc(CCC(=O)Nc2cccc3cccnc23)c(C)c1 | . | . | - | . | . | .
